Screening data from PubChem BioAssay.
This is a sample that favours compounds with a hit; in the whole collection about 1% have one here.
VCAM1 TNFa inh = inhibitors of TNFa-induced VCAM1 expression, primary screen, imaging, HUVEC, TNFa stimulus, immunofluorescence | HUVEC TNFa-induced VCAM-1 immunofluorescence, high-content imaging | inhibition, % at 2 µM | hit rate 0.48% among 95,000;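 active = inhibition above the batch mean plus 3 SD, with images confirmed as a hit by eye, cut at about 37% in these data; inconclusive = inhibition above that limit but hit not confirmed in images; inactive = inhibition not above that limit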;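 also: 0% = TNF-stimulated DMSO wells and 100% = unstimulated control wells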
E-sel TNF inh = E-selectin induction blockers in HUVEC – imaging, immunofluorescence, high content, primary screen | HUVEC TNFa-induced E-selectin immunofluorescence | inhibition, % at 2 µM | hit rate 0.71% among 120,000 | AID 1246, 2008;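 active = inhibition above the batch mean plus 3 SD, and confirmed as a hit on visual image review, cut at about 43% in these data; inconclusive = passes the inhibition cutoff but fails visual image review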;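 also: 0% = TNF-stimulated DMSO wells and 100% = unstimulated control wells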
cytoskel mod = modifiers of F-actin cytoskeleton organization, primary screen, imaging, HUVEC, phalloidin staining, high-content imaging. inhibition, % at 2 µM. HUVEC TNFa F-actin phalloidin imaging. hit rate 0.18% among 91,000;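 active = inhibition above the batch mean plus 3 SD and confirmed as a hit by visual image inspection, cut at about 30% in these data, passing the limit was not always enough; inconclusive = above the inhibition threshold but rejected on visual inspection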
HUVEC tox TNFa = cytotoxicity in TNFa-stimulated HUVEC, primary screen, cytotoxicity control for VCAM1 expression modulator project, imaging, Hoechst nuclei count; HUVEC TNFalpha-stimulated, Hoechst cell count; cell count reduction, % at 2 µM; hit rate 0.17% among 93,000;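 active = cell count reduction exceeding the screen mean by over 5 SD, scaled to untreated wells per plate, cut at about 78% in these data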;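 also: cells counted after 24 h of TNF alpha exposure following the 1 h pretreatment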
* hit, by the source's call; ? = inconclusive; nt = not tested or not shown.

SMILES	VCAM1 TNFa inh	E-sel TNF inh	cytoskel mod	HUVEC tox TNFa
CCOC(=O)c1sc(NC(=O)CSc2nc3c(cc2C#N)CCCCCC3)c(C#N)c1C	-13	-25	4	-17
Cc1cc(C)n(C(=O)CNC(=O)CCc2ccccc2)n1	15	99*	-16	-32
CCN(/N=C/c1ccc(Cl)cc1)c1cc(=O)n(C)c(=O)[nH]1	nt	62*	nt	nt
CC(C)n1c(SCC(=O)Nc2nc3c(s2)CCCC3)nc2c1c(=O)n(C)c(=O)n2C	1	100*	1	-14
Cc1ccc(C2=NN3C(C(=O)c4ccccc4)Oc4ccccc4C3C2)cc1 (stereo unspecified)	14	nt	-39	-10
CC(C)Oc1ccccc1C1CC(=O)Nc2cc3c(cc21)OCCO3 (stereo unspecified)	86*	-8	2	46
CC(=O)c1c(C)[nH]c(C(=O)Nc2ccccc2N2CCOCC2)c1C	nt	75*	nt	nt
COc1ccc(Cl)cc1NC(=O)C(C)N(C)Cc1cccc(Cl)c1Cl (stereo unspecified)	nt	10	nt	nt
O/C(=C\Sc1nnc(Cc2ccccc2)o1)c1ccc(F)cc1	14	14	-16	-13
O=S(=O)(NCC(c1ccco1)N1CCN(c2ccccc2)CC1)c1ccc(F)cc1 (stereo unspecified)	nt	69*	nt	nt
Cc1ccc(NC(=O)COC(=O)C(CC(C)C)N2C(=O)C3CC=CCC3C2=O)c(C)c1 (stereo unspecified)	nt	-2	nt	nt
COc1ccc(-c2csc3ncnc(Oc4cccc5ccc(C)nc45)c23)cc1	nt	89*	nt	nt
CC(C)CC1CCCCC1OC(=O)C[N+]1(C)CCCCC1 (stereo unspecified)	nt	-43	nt	nt
Cc1ccc(NC(=S)N(Cc2cccc(Br)c2)CC2CCC(C(=O)O)CC2)cc1Cl (stereo unspecified)	nt	6	nt	nt
O=C(CSc1cccc[n+]1[O-])c1cc(Cl)ccc1Cl	nt	-25	nt	nt
Cc1ccc(C)n1-c1cccc(NC(=O)c2ccccc2)c1	nt	93*	nt	nt
CCS(=O)(=O)NCC(c1ccco1)N1CCN(c2ccccc2)CC1 (stereo unspecified)	nt	70*	nt	nt
CCn1c(SCC(=O)Nc2ccccc2OC)nnc1-c1cnccn1	-2	62*	33	-34
COC(=O)CCS(=O)(=O)c1nc(-c2ccccc2)cc(C(F)(F)F)n1	33	30	-6	-1
CCOC(=O)c1cnc(-n2nc(C)cc2C)nc1NCCO	5	2	-10	-4
O=C(O)c1ccc(C(=O)c2ccc3c(c2)C(=O)N(CC2CCCO2)C3=O)cc1 (stereo unspecified)	nt	-2	nt	nt
O=C1c2cccc(OCC(=O)N3CCCc4ccccc43)c2CCN1Cc1ccc(Br)cc1	nt	81*	nt	nt
COC(=O)C1=NN(c2cccc(C)c2)C2C(=O)N(c3ccccc3OC)C(=O)C12 (stereo unspecified)	nt	73*	nt	nt
NC(=O)Cc1ccc(C(=O)c2ccc(Cl)cc2)s1	nt	-10	nt	nt
CC1CC1C(=O)Nc1cc(S(=O)(=O)N2CCOCC2)ccc1N1CCCC1 (stereo unspecified)	nt	-11	nt	nt
SMILES	VCAM1 TNFa inh	E-sel TNF inh	cytoskel mod	HUVEC tox TNFa
O=C(O)C1CC=CCC1C(=O)N1CCCC1 (stereo unspecified)	82*	6	14	96*
S=c1[nH]nc(COc2ccc3c(c2)OCO3)n1-c1ccccc1	97*	-35	4	-8
Cn1c(CCNC(=O)c2ccc(Cl)c(Cl)c2)nnc1SCc1ccc(Cl)c(Cl)c1	3	100*	-17	4
COc1ccc2[nH]c(=O)c(CN(C(=O)c3ccncc3)C(C)C)cc2c1	95*	4	48*	-77
CCOc1ccc(C2C(C#N)=C(C)NC3=C2C(=O)c2ccccc23)cc1 (stereo unspecified)	4	10	2	1
Cc1ccccc1NC(=O)c1ccc(-n2cncn2)nc1	2	9	-9	3
CC1CCN(C(=O)/C(=C/c2ccccc2Cl)c2ccccc2)CC1	-13	-32	-7	-7
Cc1c(C(=O)Nc2ccncc2)oc2ccccc12	2	31	3	-17
CCc1n[nH]c(=S)n1/N=C/c1ccc2c(c1)OCO2	8	-29	-8	-19
CO/N=C/C(=N\Nc1ccc(C)cc1)C(=O)c1ccc(OC)cc1	40*	6	-19	24
CC(=O)c1cc(-c2ccccc2)n(CC(=O)Nc2cccc(C)c2)c1C	nt	-3	nt	nt
O=Cc1cc2ccccc2nc1SCc1ccc(Cl)c(Cl)c1	72*	6	-49	69
CC(C)(C)NC(=O)NC(=O)CSc1ncn[nH]1	nt	100*	nt	nt
COc1ccc(N2CCN(c3ncnc4c3cnn4-c3ccc(C)cc3C)CC2)cc1	7	12	-15	-20
COCCOC(=O)c1[nH]c2c(c1C)C(=O)CC(c1ccccc1)C2 (stereo unspecified)	56*	14	22	60
N#Cc1cc2sc3nnc(-c4ccncc4)n3c2cc1C#N	nt	58*	nt	nt
Cc1cccc(OCc2nnc(N)s2)c1C	-8	71*	26	-17
CCCCn1cnc2c1c(=O)[nH]c(=O)n2CCCC	0	-5	35*	-52
CCN(CC)c1ccc(C2=NNC(=O)CC2C)cc1[N+](=O)[O-] (stereo unspecified)	78*	-39	-53	52
CCOC(=O)C1=C(CSc2nc3c(cc2C#N)CN(C)CC3)OC(N)=C(C#N)C1c1ccccc1 (stereo unspecified)	?	nt	12	99*
COc1ccc(OC)c(CCNC(=O)CSc2ccsc2[N+](=O)[O-])c1	nt	77*	nt	nt
COc1cc(C(=O)Nc2ccc3c(c2)C(=O)c2ccccc2C3=O)cc(OC)c1OC	nt	64*	nt	nt
COc1cc(C(=O)N/N=C/c2ccsc2C)cc(OC)c1OC	57*	-35	-58	55
COC(=O)N/N=C/c1ccc(-c2cc(Cl)ccc2Cl)o1	nt	-5	nt	nt
Cc1ccc(C2/C(=C(\O)c3cnn(-c4ccccc4)c3C)C(=O)C(=O)N2CCN(C)C)o1 (stereo unspecified)	39	-37	-10	91*
SMILES	VCAM1 TNFa inh	E-sel TNF inh	cytoskel mod	HUVEC tox TNFa
O=S(=O)(Cc1ccccc1Cl)N1CCN(Cc2ccc3c(c2)OCO3)CC1	3	-18	47*	-25
CCOC(=O)C(C)Oc1cccc2c(=O)n(CC(=O)NCc3ccc4c(c3)OCO4)ccc12 (stereo unspecified)	39	nt	?	94*
N#Cc1cc2c(nc1SCC(=O)N1CCCCC1)CCCC2	52*	-6	7	19
C=CCC1CCCC(=O)N2CC[C@H](O)C12 (stereo partly specified)	nt	-17	nt	nt
Cc1c(C(=O)NC(C)c2ccncc2)oc2ccccc12 (stereo unspecified)	0	100*	8	-10
CCOc1ccc(C2=Nn3c(nnc3-c3ccccc3OC)SC2)cc1	99*	29	-12	70
Cc1cccc(NC(=O)c2ccccn2)c1C	5	0	8	-33
O=C(Cc1ccccc1)NC(NCCc1ccccc1)C(Cl)(Cl)Cl (stereo unspecified)	1	-31	8	-6
Cc1cc(OC(C)C(N)=O)nc(-c2ccccc2)n1 (stereo unspecified)	nt	10	nt	nt
CCn1ccnc1C(O)c1cccc(OC)c1 (stereo unspecified)	-9	-3	64*	-11
COc1ccc(-c2cc(C(F)(F)F)n3ncc(C(=O)Nc4c(C)n(C)n(-c5ccccc5)c4=O)c3n2)cc1	nt	2	nt	nt
